± gives the standard deviation of the averaged measurements.
Tests used:
DLD1 [1] = assay: cell viability (CellTiter-Glo) relative to plate median (fraction of plate median); higher = more viable cells; settings: 5 µM; treatment time 24 h; reporter: 7TFP
Method in brief: (§1)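 Stable lentiviral TCF/Wnt firefly luciferase reporters (7TFP or TCF4/Wnt) were present in the colorectal cancer cell lines used. These cells received library compounds at a final 5 µM for 24 h, and parallel plates were read for firefly luciferase or CellTiterGlo luminescence. Each well was normalised to the plate median, and the value reported is the mean of two independent replicates.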

HCT116 = assay: as above; settings: 5 µM; treatment time 24 h; reporter: TCF4/Wnt
Method in brief: as §1

SW480 [2] = assay: as above; settings: 5 µM; treatment time 24 h; reporter: 7TFP
Method in brief: as §1

DLD1 [3] = assay: TCF/Wnt firefly luciferase reporter signal relative to plate median (fraction of plate median); higher = higher Wnt reporter signal; settings: 5 µM; treatment time 24 h; reporter: 7TFP
Method in brief: as §1

SW480 [4] = assay: as above; settings: 5 µM; treatment time 24 h; reporter: 7TFP
Method in brief: as §1

Compound	cell viability (DLD1 [1])	cell viability (HCT116)	cell viability (SW480 [2])	TCF/Wnt firefly luciferase reporter signal (DLD1 [3])	TCF/Wnt firefly luciferase reporter signal (SW480 [4])
COc1cc(NS(=O)(=O)c2ccc(N)cc2)ncn1	0.88 ± 0.0092	0.9455 ± 0.005	0.931 ± 0.037	0.99 ± 0.028	0.941 ± 0.028
CC(=O)Nc1ccc(O)cc1	0.935 ± 0.028	0.948 ± 0.14	0.996 ± 0.02	0.923 ± 0.12	1.05 ± 0.071
O=c1c(-c2ccc(O)cc2)coc2cc(O)ccc12 [Daidzein (Biofocus)]	1.02 ± 0.03	1.16 ± 0.11	1.05 ± 0.057	1.11 ± 0.11	0.976 ± 0.091
NCCCCC(=O)O	0.9365 ± 0.0021	0.981 ± 0.098	1.03 ± 0.021	1.06 ± 0.19	0.9645 ± 0.00071
O=C(O)c1cc(/N=N/c2ccc(S(=O)(=O)Nc3ccccn3)cc2)ccc1O	0.992 ± 0.0042	1 ± 0.078	1.04 ± 0.057	0.899 ± 0.083	0.837 ± 0.02
C[C@@H]1CC(=O)c2c(ccc3c2C(=O)c2cccc(O)c2C3=O)C1 [Ochromycinone (Isoform A, compound ID 7490)]	1.06 ± 0.078	1.005 ± 0.0071	1.02 ± 0.072	1 ± 0.023	0.997 ± 0.32
C=CC1=C(C)/C(=C/c2[nH]c(Cc3[nH]c(/C=C4\NC(=O)C(C)=C4C=C)c(C)c3CCC(=O)O)c(CCC(=O)O)c2C)NC1=O	1.04 ± 0.087	1.03	0.98 ± 0.018	0.964 ± 0.15	0.936 ± 0.018
COc1c2ccoc2nc2c(OC)c(OCC(O)C(C)(C)O)ccc12 (stereo not given)	1.02 ± 0.038	1 ± 0.014	1 ± 0.013	1.03 ± 0.047	1.02 ± 0.057
COC(=O)C[C@H]1C(C)(C)C(=O)[C@@H]2CC3=C4CC(=O)O[C@@H](c5ccoc5)[C@]4(C)CC[C@@H]3[C@@]1(C)C2=O	1.01 ± 0.016	1.01 ± 0.014	1.035 ± 0.0071	0.924 ± 0.0028	1.03 ± 0.035
CC(C)OC(=O)C(C)(C)Oc1ccc(C(=O)c2ccc(Cl)cc2)cc1	1.08 ± 0.071	1.045 ± 0.0071	1.04	0.917 ± 0.14	0.939 ± 0.015
NCCCC(O)(P(=O)(O)O)P(=O)(O)O	0.98 ± 0.028	0.974 ± 0.12	0.963 ± 0.0042	0.974 ± 0.12	1.02 ± 0.03
NC[C@@H]1O[C@H](O[C@H]2[C@@H](O)[C@H](O[C@@H]3[C@@H](O)[C@H](N)C[C@H](N)[C@H]3O[C@H]3O[C@H](CO)[C@@H](O)[C@H](O)[C@H]3N)O[C@@H]2CO)[C@H](N)[C@@H](O)[C@@H]1O	1.1 ± 0.035	0.975 ± 0.064	1.065 ± 0.0071	0.901 ± 0.043	0.995 ± 0.11
COc1c(O)cc2c(-c3ccccc3)cc(=O)oc2c1OC	0.989 ± 0.016	1.03 ± 0.028	0.977 ± 0.061	1.03	0.977 ± 0.033
N[C@@H]1CONC1=O	1.04 ± 0.11	1.05 ± 0.035	1.04 ± 0.061	1.05 ± 0.028	0.969 ± 0.21
CC1=C(C(=O)O)N2C(=O)[C@@H](NC(=O)[C@H](N)C3=CCC=CC3)[C@H]2SC1	0.978 ± 0.073	0.958 ± 0.018	0.948 ± 0.021	1.01 ± 0.09	1.02 ± 0.021
COc1cc2nc(N3CCN(C(=O)C4CCCO4)CC3)nc(N)c2cc1OC (stereo not given)	1.05 ± 0.05	0.991 ± 0.11	1.03 ± 0.05	1.14 ± 0.13	1 ± 0.039
NC(Cn1ccc(=O)c(O)c1)C(=O)O (stereo not given)	0.987 ± 0.076	0.8415 ± 0.00071	0.989 ± 0.044	0.85 ± 0.016	0.947 ± 0.12
